Measurements published in PubChem BioAssay (Tox21).
Activity calls are given as the source filed them. Calls come from the whole dose curve; as a rule, active = well fitted curve in the direction sought with a large enough effect in the repeat runs; inconclusive = weak or mixed curves; inactive = flat fitted curve, though single readings scatter.

Assay: qHTS assay to test for compound auto fluorescence at 590 nm (red) in HEK293 cell free culture (AID 720683)
Details: cell-free medium autofluorescence, Ex540/Em590 red; series mostly up to 91.3 µM
Text: U.S. Tox21 Program National Center for Advancing Translational Sciences [NCATS] NIH Chemical Genomics Center [NCGC] U.S. Environmental Protection Agency [EPA] National Institutes of Environmental Health Sciences [NIEHS] National Toxicology Program [NTP] U.S. Food and Drug Administration [FDA] Tox21 Assay Overview: Compound auto fluorescence often interferes with screening of the compound library against various biological targets and signaling pathways. Some of these compounds may have fluorophoric properties. Such properties may interfere with the assay outputs resulting in false positives and/or negatives. To decrease such complications and ensure the compound activities are relevant in terms of biological response, the Tox21 10K compound library was screened for auto fluorescence. From the fluorophores used as reporter signals in our screening assays, the auto fluorescence equivalencies of compounds against three fluorophores have been evaluated: Triamterene, Fluorescein and Rose Bengal sodium for blue, green and red fluorescence, respectively. The fluorescence intensities were measured using Excitation/Emission wavelengths at 405/460nm, 485/535nm and 540/590nm for blue, green and red labels, respectively. This assay includes the red fluorescence data.
Tox21 Assay Protocol Summary: 5 uL of culture medium (DMEM containing 10% FBS) per well was dispensed into black wall/clear bottom 1536-well plates using a Multidrop Combi Dispenser (ThermoFisher Scientific, Waltham, MA). After 23 nL compound or DMSO vehicle was transferred into assay plate by a pintool work station (Kalypsys, San Diego, CA), fluorescence intensities in the assay plates were measured by an Envision (PerkinElmer, Shelton, CT) plate reader using three labels for measuring blue, green and red fluorescence at […] 460, 535 and 590nm respectively.

Row | Compound | outcome
1 | CNC(=O)N(C)c1nnc(C(C)(C)C)s1 | inactive
2 | c1ccc(P(c2ccccc2)c2ccccc2)cc1 | inactive
3 | CC(C)=CC1C(C(=O)OCc2coc(Cc3ccccc3)c2)C1(C)C (stereo not given) | inactive
4 | CCCCC(CC)COC(=O)Cl (stereo not given) | inactive
5 | CC(C)(c1cc(Cl)c(O)c(Cl)c1)c1cc(Cl)c(O)c(Cl)c1 | inactive
6 | Cc1cc(Cl)ccc1OCCCC(=O)O | inactive
7 | O=[N+]([O-])c1cccc2ccccc12 | inactive
8 | CCN(CC)C(=O)SCc1ccc(Cl)cc1 | inactive
9 | CCCCOCCOP(=O)(OCCOCCCC)OCCOCCCC | inactive
10 | O=C1C=CC(=O)C=C1 | inactive
11 | CC(C)C(=O)OCC(C)(C)C(OC(=O)C(C)C)C(C)C (stereo not given) | inactive
12 | N[C@@H](Cc1ccc(N(CCCl)CCCl)cc1)C(=O)O | inactive
13 | Cc1ccc(N)c(N)c1 | inactive
14 | Cc1cc(C)cc(C)c1 | inactive
15 | O=C(Nc1ccc(Br)cc1)c1cc(Br)cc(Br)c1O | inactive
16 | CC(O)CCO (stereo not given) | inactive
17 | S=C1NCCN1 | inactive
18 | CCCCCc1cc(O)cc(O)c1 | inactive
19 | O=[N+]([O-])c1ccc(O)c([N+](=O)[O-])c1 | inactive
20 | Cc1cccc(N)c1N | inactive

Row | Compound | outcome
21 | Nc1cccnc1 | inactive
22 | CC(C)NC(C)C | inactive
23 | CC(C)(C)c1ccccc1O | inactive
24 | CCOc1cc(C=O)ccc1O | inactive
25 | NC(=S)Nc1ccccc1 | inactive
26 | CCOP(=S)(OCC)O/N=C(\C#N)c1ccccc1 | inactive
27 | Nc1ccc(-c2ccc(N)c(N)c2)cc1N | inactive
28 | CN(C)C(=O)Nc1ccc(Cl)cc1 | inactive
29 | CCOc1cc(Oc2ccc(C(F)(F)F)cc2Cl)ccc1[N+](=O)[O-] | inactive
30 | N#CC(Br)Br | inactive
31 | CC(C)c1ccc(CO)cc1 | inactive
32 | CC(C)(OOC(C)(C)c1ccccc1)c1ccccc1 | inactive
33 | O=C(CCl)c1ccccc1 | inactive
34 | O=P(O)(O)CCCl | inactive
35 | Oc1cc(Cl)c(Cl)cc1Cl | inactive
36 | O=C(NC(=O)c1c(F)cccc1F)Nc1ccc(Cl)cc1 | inactive
37 | CC(C)N(C(=O)SCC(Cl)=C(Cl)Cl)C(C)C | inactive
38 | CCC(C)(c1ccc(O)cc1)c1ccc(O)cc1 | inactive
39 | N#CCCCl | inactive
40 | CCC(C)c1cc([N+](=O)[O-])cc([N+](=O)[O-])c1O (stereo not given) | inactive
